Hit rate of the full screen: of about 59,000 compounds, about 35 (0.06%) were called active. Not shown: some 19% with an inconclusive outcome. No stated cut-off is given here; in the data, active means max dye-equivalent concentration above about 10 nM; inconclusive means between about 1.1 nM and that limit; inactive means weaker than that. The list comes from a sample in which actives are over-represented; it also holds similar structures and randomly drawn compounds.
experiment: qHTS Assay for Spectroscopic Profiling in Texas Red Spectral Region; conditions: Compound fluorescence, Texas Red channel, 547/618 nm
Description: NIH Molecular Libraries Screening Centers Network [MLSCN] NIH Chemical Genomics Center [NCGC] […] Occasionally, the artifactual effect may originate from the compound#s own spectral or other biophysical properties which generally tend to track its assay concentration. Pre-screening/profiling the library with respect to the compounds# spectral properties should help one exclude false positives early on. While the most informative fluorescent profiling data set is obtained by performing a full excitation and emission scan of each well by using a monochromator-based plate reader, such an approach is practical only on a very limited scale as scanning each well requires long time. An alternative approach, applied here, is to perform plate reader scans using selected excitation and emission wavelength pairs to generate a multidimensional relational database that correlates compound concentration and the respective relative fluorescence intensity at a given wavelength set. A standard curve of Texas Red (TR) present on each plate as six-point concentration series, was used to compute a normalized fluorescence response, termed dye-equivalent concentration, for each compound at each concentration.
NCGC Assay Protocol Summary: Buffer: 100 mM Tris buffer, pH 8.0 Dye standard plate: The wells in columns 1 through 4 of a Kalypsys polypropylene 1536-well compound plate were filled with standard solutions of fluorophore corresponding to the spectral region of interest. Solutions of TR were placed in the following wells: U1, V1: 3 mM, U2, V2: 300 uM, U3, V3: 30 uM, U4, V4: zero (DMSO), W1, X1: 3 uM, W2, X2: 900 nM, W3, X3: 300 nM, W4, X4: zero (DMSO). Assay Steps: Six uL of buffer were dispensed to 1536-well Greiner black plates. Compounds and dye standards (23 nL) were transferred via Kalypsys PinTool. The plates were incubated for 15 min at room temperature, and then read on ViewLux (Perkin-Elmer) High-throughput CCD imager using 547 nm and 618 nm excitation and emission filter set. Keywords: NIH Roadmap, MLSCN, MLI, MLSMR, qHTS, NCGC, Texas Red, Fluorescent Profiling.

Max dye-equivalent concentration, inactive:
CC1(C)S[C@@H]2[C@@H](NC(=O)[C@@H](N)c3ccccc3)C(=O)N2[C@H]1C(=O)O
COc1cccc(-c2cc(NCCc3c[nH]c4ccc(OC)cc34)ncn2)c1
Cc1cc(C)c(C#N)c(SCc2ccccc2C(=O)O)n1
CC(C)(C)c1ccc(C(=O)NCCC(=O)NCc2ccco2)cc1
Cn1c(-c2ccc(C(=O)c3ccccc3)s2)nc2ccccc21
COC(=O)CNC(=O)c1ccc2c(c1)S(=O)(=O)c1ccccc1C2=O
Cc1cc(N2CCCC2)n2nc(C)c(-c3ccccc3)c2n1
CN(Cc1ccco1)c1ncncc1-c1ccoc1
COc1ccc(-n2ncc3c(N4CCc5ccccc54)ncnc32)cc1
COc1ccc2nc(NC3=NCN(CC4CCCO4)CN3)nc(C)c2c1 (configuration not stated)
CN1CCN(S(=O)(=O)c2ccc(NC(=O)C3CCCO3)cc2)CC1 (configuration not stated)
CCc1cccc(C)c1NC(=O)CSc1nnc(-c2ccco2)n1N
O=C(O)C1CCCCC1C(=O)Nc1ccc(Cl)cc1 (configuration not stated)
Cc1c(C(=O)CN2CCOCC2)[nH]c2ccccc12
CC(C)C(C(=O)NC1CCCCC1)N(CC1CCCO1)C(=O)CNS(=O)(=O)c1ccc(F)cc1 (configuration not stated)
Cc1nc2cnc(N3CCN(C)CC3)nc2n(C[C@H]2CCCO2)c1=O
CCc1ccc2oc(=O)cc(CN3CCCCC3C)c2c1 (configuration not stated)
CC[C@]1(C)CC(=O)NC1=O
CC(=O)O[C@]1(C(C)=O)CC[C@@H]2[C@@H]3C=C(C)C4=CC(=O)CC[C@@]4(C)[C@H]3CC[C@]21C
CC(C)(C)c1csc(NC2=NS(=O)(=O)c3ccccc32)n1
CN/C(=C\[N+](=O)[O-])NCCSCc1csc(CN(C)C)n1
C[N+]1(CCNC(=O)/C=N/O)CCCCC1
COc1ccc(CCn2c(-c3ccco3)nc3nc4ccccc4nc32)cc1OC
COc1c(F)c(F)c(-c2csc(N)n2)c(F)c1F
CCNc1ncc2ncc(=O)n(CCc3ccccc3)c2n1
CC(C)c1ccc(NC(=O)NC2CCCCC2)cc1
O=c1c(-c2ccc(F)c(F)c2)nc2cncnc2n1-c1ccccc1
Cc1nc2nc(COc3ccccc3)[nH]n2c(=O)c1C
O=C(Nc1ccc2c(c1)OCCO2)C1CCCN(c2ncccn2)C1 (configuration not stated)
CN1CCN2c3ccccc3Cc3ccccc3[C@@H]2C1
CN(c1ccc(C(=O)NCCC2=CCCCC2)cc1)S(C)(=O)=O
CN(C)/C=C1/Nc2ccccc2C1=O
Cc1noc(C)c1-c1nc(Nc2ccccc2)c2ccccc2n1
O=C(c1cnccn1)N1CCC[C@@]2(CCN(Cc3ccncc3)C2)C1
Cn1c(=O)c(-c2ccccc2)nc2cnc(N3CCNCC3)nc21
Nc1nonc1-c1nc2ccccc2n1CCC(=O)O
CCNc1ncc2nc(CCc3ccccc3)c(=O)n(-c3ccc(OC)cc3)c2n1
Fc1cnc(N2CCOCC2)nc1NCc1ccccc1
O=C1CSC(c2cccc(F)c2)N1c1ccccc1F (configuration not stated)
CCOc1ccc(C2C(C(=O)O)c3ccccc3C(=O)N2CCN2CCOCC2)cc1 (configuration not stated)
COc1ccc(OC)c(CN2C(=O)CCC2(C)C(=O)NC2CCCCCC2)c1 (configuration not stated)
O=C(COc1ccc2c3c(c(=O)oc2c1)CCC3)NC1CCCCC1
COc1ccccc1CNC(=O)CCCNS(=O)(=O)c1cccc2nsnc12
O=S(=O)(c1ccccc1)N1CCC2(CC1)CN(Cc1nccs1)C2
Cc1cc(N2C(=O)C(=O)/C(=C(/O)c3ccc(Cl)cc3)C2c2cccc(Br)c2)no1 (configuration not stated)
Cc1nn(-c2ccccc2)c2sc(C(=O)N(Cc3ccco3)C(C)C(=O)NC(C)(C)C)cc12 (configuration not stated)
O=C(O)COc1c(Cl)cc(Cl)c2cccnc12
N#Cc1cccc(-c2nc3cnc(N4CCNCC4)nc3n(C3CC3)c2=O)c1
CC(C)(C)n1nc2c(c1NC(=O)c1ccc(S(=O)(=O)N3CCCC3)cc1)CS(=O)C2 (configuration not stated)
CCC(c1nnnn1C1CCCC1)N1CCN(C(=O)c2ccco2)CC1 (configuration not stated)
O=C1CC2(CCCCC2)Oc2ccc(OCC(=O)N3CCOCC3)cc21
Cc1c(C)c2c(c(C)c1O)CC[C@@](C)(CN1CCN(c3cc(N4CCCC4)nc(N4CCCC4)n3)CC1)O2
Cn1cccc1C(=O)NC(=O)COC(=O)Cc1coc2ccc3ccccc3c12
CCOc1ccccc1/C=c1\sc2nc(-c3ccco3)nn2c1=O
Cc1cnc(NC(=O)CSc2nnc(-c3ccc(Cl)cc3Cl)n2N)s1
O=C(NCc1ccccn1)c1cc2ccccc2oc1=O
CN1CCN(c2ncc3nc(-c4ccc(Cl)cc4)c(=O)n(-c4ccccc4)c3n2)CC1
COc1ccc(-c2nc3cnc(Oc4ccccc4)nc3n(Cc3cccs3)c2=O)cc1
c1ccc(-c2oc3ncnc(N4CCOCC4)c3c2-c2ccccc2)cc1
COc1ccc(-c2nc3cnc(N(C)C)nc3n(Cc3cccs3)c2=O)cc1
Cn1cc(-c2nc3cnc(N4CCNCC4)nc3n(CCc3ccccc3)c2=O)c2ccccc21
CCOCCN(C=O)c1cccc(OC)c1
O=C(Nc1ccccc1F)c1cc(S(=O)(=O)N2CCCCC2)cs1
Cc1nc(NCCN)c(C#N)c2c1COC(C)(C)C2
COCCn1c(=O)c(-c2cc(F)cc(F)c2)nc2cnc(N3CCNCC3)nc21
COCCn1c(=O)c(-c2ccccc2)nc2cnc(N3CCOCC3)nc21
Cn1c(=O)c2c(n(Cc3ccccc3)c1=O)NC(=O)C2CC(=O)N1CCc2ccccc2C1 (configuration not stated)
